Compound activity (PubChem)
Most compounds without a hit are left out; they make up all but 3.4% or so of the library.
MITF inh = blocks human microphthalmia-associated transcription factor | O75030 | AlphaScreen MITF homodimerization, bead proximity signal | inhibition, % at 2.6 µM | 650,000 compounds, 0.91% hits; in the data active = inhibition above about 50%
Target sequence (O75030 whole entry, looked up): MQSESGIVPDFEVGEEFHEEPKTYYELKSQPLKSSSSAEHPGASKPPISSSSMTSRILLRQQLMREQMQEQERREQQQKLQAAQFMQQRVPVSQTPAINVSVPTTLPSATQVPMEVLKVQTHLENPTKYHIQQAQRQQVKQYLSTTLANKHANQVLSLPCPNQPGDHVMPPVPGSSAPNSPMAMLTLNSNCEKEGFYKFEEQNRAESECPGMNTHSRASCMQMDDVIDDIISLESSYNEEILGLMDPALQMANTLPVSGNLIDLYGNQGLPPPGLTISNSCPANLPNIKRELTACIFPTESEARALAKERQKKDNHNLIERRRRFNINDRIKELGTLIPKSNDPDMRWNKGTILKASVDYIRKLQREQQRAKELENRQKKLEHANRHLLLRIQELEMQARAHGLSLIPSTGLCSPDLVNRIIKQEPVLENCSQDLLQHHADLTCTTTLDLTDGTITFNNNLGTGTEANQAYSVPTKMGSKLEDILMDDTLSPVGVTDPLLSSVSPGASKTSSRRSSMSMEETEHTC
FBW7 act = human FBW7 E3 ligase activation, primary screen. AlphaScreen FBW7–phospho-cyclin E peptide binding, activator screen. AID 1259310. Q969H0. normalized activity (activation), % at 26.1 µM. 650,000 compounds, 0.13% hits; in the data active = normalized activity above about 1.9%;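 note: purified mutant Fbw7 with reduced substrate affinity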
TEAD-YAP block = TEAD-YAP interaction inhibition; inhibition, % at 9.12 µM; HEK-TIYL cells, TEAD-Gal4/YAP UAS-luciferase luminescence; 640,000 compounds, 1.4% hits; in the data active = inhibition above about 32%
GPR151 activ = activates the human receptor GPR151. 650,000 compounds, 1% hits. Q8TDV0. PathHunter beta-arrestin GPR151 cells, luminescence. activation, % at 11.2 µM. AID 1508602; in the data active = activation above about 4.9%
MITF inh conf = confirmation of human MITF inhibitors; shares compounds with MITF inh; AlphaScreen MITF homodimerization, biotin/His-MITF beads; inhibition, % at 2.6 µM; 4,700 compounds, 16% hits; AID 1259372;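 active = inhibition above a cutoff derived from the DMSO control wells, cut at about 28% in these data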;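 note: inhibitors lower the bead chemiluminescence by keeping MITF from dimerizing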
AlphaScreen intf2 = AlphaScreen optical interference, counter-screen; AID 1259376; shares compounds with MITF inh; LysRS AlphaScreen counterscreen, signal interference, triplicate; 4,700 compounds, 7.6% hits; inhibition, % at 2.6 µM;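 active = inhibition above a cutoff derived from the DMSO control wells, cut at about 30% in these data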
Hits are given with their value.

What do the screens show for `CC1(c2cc(C(F)(F)F)n3nc(C(=O)N4CCC(c5ccncc5)CC4)cc3n2)CC1`?
MITF inh: 55.9; FBW7 act: inactive; TEAD-YAP block: inactive; GPR151 activ: inactive; MITF inh conf: inactive; AlphaScreen intf2: inactive

How did COc1ccc(NC(=O)CN(C)CC(=O)Nc2ccccc2SC)cc1 do in these assays?
MITF inh: 75; FBW7 act: inactive; TEAD-YAP block: inactive; GPR151 activ: inactive; MITF inh conf: inactive; AlphaScreen intf2: inactive

What do the screens show for `CCCCOC(=O)c1ccc(NC(=O)c2cc(-c3ccc(Br)cc3)nc3ccccc23)cc1`?
MITF inh: 57; FBW7 act: inactive; TEAD-YAP block: inactive; GPR151 activ: inactive; MITF inh conf: inactive; AlphaScreen intf2: inactive

How did O=[N+]([O-])c1ccc(S(=O)(=O)N2CCN(Cc3cccc(Cl)c3)CC2)cc1 do in these assays?
MITF inh: 64; FBW7 act: inactive; TEAD-YAP block: inactive; GPR151 activ: inactive; MITF inh conf: inactive; AlphaScreen intf2: inactive

How did CCOC(=O)c1sc(NC(=O)CSc2nnc(CNC(=O)Cc3ccccc3)n2-c2cc(C)ccc2C)c(C(=O)OCC)c1C do in these assays?
MITF inh: inactive; FBW7 act: inactive; TEAD-YAP block: inactive; GPR151 activ: inactive

How did CC/C(=N\Nc1ccc([N+](=O)[O-])cc1S(=O)(=O)N1CCOCC1)c1ccc(O)cc1 do in these assays?
MITF inh: inactive; FBW7 act: inactive; TEAD-YAP block: inactive; GPR151 activ: inactive

What do the screens show for `CCOCC(=O)N1CCC(Cn2cnc3cc(C)c(C)cc32)CC1`?
MITF inh: 66; FBW7 act: inactive; TEAD-YAP block: inactive; GPR151 activ: inactive; MITF inh conf: inactive; AlphaScreen intf2: inactive

What do the screens show for `Clc1ccccc1-c1nnc(Nc2nc3cc4c(cc3s2)OCO4)o1`?
MITF inh: inactive; FBW7 act: inactive; TEAD-YAP block: inactive; GPR151 activ: inactive

Results for Cc1[nH]nc2c1C(c1cc([N+](=O)[O-])ccc1Cl)C(C#N)=C(N)O2 (stereo not given) ?
MITF inh: inactive; FBW7 act: inactive; TEAD-YAP block: inactive; GPR151 activ: inactive

Results for CCCCC[C@H](O)/C=C/[C@H]1C(=O)C[C@H](O)[C@@H]1C/C=C\CCCC(=O)O ?
MITF inh: inactive; GPR151 activ: inactive

What do the screens show for `N#CCSc1nc2ccccc2c(=O)n1NC(=O)c1ccccc1`?
MITF inh: 67; FBW7 act: inactive; TEAD-YAP block: 82; GPR151 activ: inactive; MITF inh conf: inactive; AlphaScreen intf2: inactive

Results for O=C(Nc1nnc(-c2ccco2)o1)c1ccc([N+](=O)[O-])o1 ?
MITF inh: 55; FBW7 act: inactive; TEAD-YAP block: inactive; GPR151 activ: inactive; MITF inh conf: inactive; AlphaScreen intf2: inactive

Results for COc1cc(C)ccc1OCCOCCN1CC(C)OC(C)C1 (stereo not given) ?
MITF inh: 56.5; FBW7 act: inactive; TEAD-YAP block: inactive; GPR151 activ: inactive; MITF inh conf: inactive; AlphaScreen intf2: inactive

Results for CCOCCCNC(=O)c1ccc2nc(-c3ccc(OC)cc3)c(-c3ccc(OC)cc3)nc2c1 ?
MITF inh: inactive; FBW7 act: inactive; TEAD-YAP block: inactive; GPR151 activ: inactive

Results for CC1CN(Cc2ccc(F)c(F)c2)CC(C)O1 (stereo not given) ?
MITF inh: 61; FBW7 act: inactive; TEAD-YAP block: inactive; GPR151 activ: inactive; MITF inh conf: inactive; AlphaScreen intf2: inactive

How did O=C(c1cccnc1)N1CCN(Cc2ccc([N+](=O)[O-])cc2)CC1 do in these assays?
MITF inh: inactive; FBW7 act: inactive; TEAD-YAP block: inactive; GPR151 activ: inactive

What do the screens show for `CC(=O)N1C(=O)/C(=C2\SC(N)=NC2=O)c2ccccc21`?
MITF inh: inactive; FBW7 act: inactive; TEAD-YAP block: inactive; GPR151 activ: inactive

What do the screens show for `CCOC(=O)c1c(C)n(-c2ccc(C)cc2)c2ccc(OCC(O)CN3CCN(CCO)CC3)cc12` (stereo not given)?
MITF inh: 85.8; FBW7 act: inactive; TEAD-YAP block: inactive; GPR151 activ: inactive; MITF inh conf: inactive; AlphaScreen intf2: inactive

Results for CSc1nsc(N/N=C/c2ccccc2)c1C#N ?
MITF inh: inactive; FBW7 act: inactive; TEAD-YAP block: inactive; GPR151 activ: inactive

How did CCOC(=O)C1(CCc2ccccc2)CCN(C(=O)CCn2cnnn2)CC1 do in these assays?
MITF inh: 61; FBW7 act: inactive; TEAD-YAP block: inactive; GPR151 activ: inactive; MITF inh conf: inactive; AlphaScreen intf2: inactive

How did COC(=O)c1sc(N)c(C(=O)OC)c1C do in these assays?
MITF inh: inactive; FBW7 act: inactive; TEAD-YAP block: inactive; GPR151 activ: inactive

How did COc1ccc(NC(=O)COc2ccccc2C)cc1OC do in these assays?
MITF inh: inactive; FBW7 act: inactive; TEAD-YAP block: inactive; GPR151 activ: inactive

How did Cc1[nH]n(-c2nc3ccccc3[nH]2)c(=O)c1C1OC(=O)c2ccccc21 (stereo not given) do in these assays?
MITF inh: 90.9; FBW7 act: inactive; TEAD-YAP block: inactive; GPR151 activ: inactive; MITF inh conf: 70.9; AlphaScreen intf2: 99.7

How did COC(=O)Cc1c(C)c2ccc(OCC(N)=O)c(C)c2oc1=O do in these assays?
MITF inh: 73.0; FBW7 act: inactive; TEAD-YAP block: inactive; GPR151 activ: inactive; MITF inh conf: inactive; AlphaScreen intf2: inactive

Results for CC1=C(C(=O)OC2CCC(C)CC2)C(c2ccccc2Cl)NC(=O)N1 (stereo not given) ?
MITF inh: 81; FBW7 act: inactive; TEAD-YAP block: inactive; GPR151 activ: inactive; MITF inh conf: inactive; AlphaScreen intf2: inactive

What do the screens show for `COc1ccc(-n2c(CN3CCSCC3)n[nH]c2=S)cc1`?
MITF inh: 71; FBW7 act: inactive; TEAD-YAP block: inactive; GPR151 activ: inactive; MITF inh conf: inactive; AlphaScreen intf2: inactive

How did N#C/C(=C\c1cc([N+](=O)[O-])ccc1Cl)C(=O)NCc1ccccc1 do in these assays?
MITF inh: inactive; FBW7 act: inactive; TEAD-YAP block: inactive; GPR151 activ: inactive

What do the screens show for `COc1ccc(CCNc2nc(-c3c(C)nn(C)c3C)ncc2C)cc1`?
MITF inh: inactive; FBW7 act: inactive; TEAD-YAP block: inactive; GPR151 activ: inactive

Results for CC1=C(C#N)C(=O)NC(=O)/C1=C\c1ccc(-c2ccccc2)o1 ?
MITF inh: inactive; FBW7 act: inactive; TEAD-YAP block: inactive; GPR151 activ: inactive

How did COc1cc2nc(CN3CCCC3c3nccs3)nc(N)c2cc1OC (stereo not given) do in these assays?
MITF inh: 64.4; FBW7 act: inactive; TEAD-YAP block: inactive; GPR151 activ: inactive; MITF inh conf: 61.1; AlphaScreen intf2: 99.2

What do the screens show for `O=S(=O)(c1ccccc1)N1CCN(Cc2cccc(Cl)c2)CC1`?
MITF inh: 63.7; FBW7 act: inactive; TEAD-YAP block: inactive; GPR151 activ: inactive; MITF inh conf: inactive; AlphaScreen intf2: inactive

What do the screens show for `Cc1ccc2c(c1)C1CN(C)CCC1N2C(=O)c1ccc(Cl)c([N+](=O)[O-])c1` (stereo not given)?
MITF inh: inactive; FBW7 act: inactive; TEAD-YAP block: inactive; GPR151 activ: inactive

How did O=c1ccc(-c2ccc3cnc(Nc4ccc(-n5cnc(N6CCOCC6)n5)cc4)nc3c2)c[nH]1 do in these assays?
MITF inh: 60.1; FBW7 act: inactive; TEAD-YAP block: inactive; GPR151 activ: inactive; MITF inh conf: inactive; AlphaScreen intf2: inactive

What do the screens show for `N#CCCN(CCC#N)Cn1nnc2ccccc21`?
MITF inh: inactive; FBW7 act: inactive; TEAD-YAP block: inactive; GPR151 activ: inactive

Results for Cc1cc(Cl)c(OCCOCCn2ccnc2)c(Br)c1 ?
MITF inh: 75.2; FBW7 act: inactive; TEAD-YAP block: inactive; GPR151 activ: inactive; MITF inh conf: inactive; AlphaScreen intf2: inactive
